D2 PAM-1: Beta-Arrestin HTS for Positive Allosteric Modulators of the Human D2 Dopamine Receptor: Potentiators; DiscoveRx D2 beta-arrestin cells, luminescence, 90 min; 100% = 57 uM dopamine signal; 0.23% of 360,000 active; D(2) dopamine receptor (Homo sapiens), P14416; potentiation, % (no concentration beside the values); in the data active = potentiation above about 50%; inconclusive = mostly about 30% to 49%
Target sequence (P14416 whole entry, looked up): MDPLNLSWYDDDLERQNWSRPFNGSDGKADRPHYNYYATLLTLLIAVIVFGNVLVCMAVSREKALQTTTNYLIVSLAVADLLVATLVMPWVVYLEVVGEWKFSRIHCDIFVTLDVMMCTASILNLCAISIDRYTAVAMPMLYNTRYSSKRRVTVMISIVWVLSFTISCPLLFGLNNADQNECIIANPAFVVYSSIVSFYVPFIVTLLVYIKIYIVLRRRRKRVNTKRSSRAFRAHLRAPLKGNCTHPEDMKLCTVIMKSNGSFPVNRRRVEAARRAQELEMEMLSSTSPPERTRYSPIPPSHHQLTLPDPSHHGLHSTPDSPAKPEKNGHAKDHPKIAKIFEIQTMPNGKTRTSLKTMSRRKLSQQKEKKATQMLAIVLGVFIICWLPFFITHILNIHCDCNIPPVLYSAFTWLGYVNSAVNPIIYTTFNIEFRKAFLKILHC
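PathHunter D2 cells, attached overnight at 37 deg C, received compound in DMSO plus dopamine at EC20 (50 nM final) for 90 min at 37 deg C. Beta-arrestin recruitment was read as luminescence after 1 h with detection reagent at ambient temperature.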
D2 antagonist: HTS Assay for Allosteric Antagonists of the Human D2 Dopamine Receptor: Primary Screen for Antagonists. D(2) dopamine receptor (Homo sapiens), P14416. HEK293 TREx D2 cells, calcium flux, dopamine EC80. inhibition, % at 10 µM. 2% of 340,000 active. AID 485344, 2010; in the data active = inhibition above about 30%; inactive = below that, where a call was filed; note: 0% is about no effect
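Cells plated overnight at 30 C with tetracycline; no-wash calcium dye, 30–90 min RT; 10 s baseline; compound pinned; 180 s read; EC80 dopamine added; another 180 s read.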
D2 ag-1: Beta-Arrestin HTS for Positive Allosteric Modulators of the Human D2 Dopamine Receptor: Agonists | DiscoveRx PathHunter D2 beta-arrestin, luminescence, 90 min; 100% = 57 uM dopamine signal | D(2) dopamine receptor (Homo sapiens), P14416 | activation, % (concentration not given with the values) | 0.084% of 360,000 active; in the data active = activation above about 40%; inconclusive = between about 15% and that limit
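Agonist mode: compounds alone added to overnight-plated D2 PathHunter cells for 90 min at 37 C, with 57 uM final dopamine (EC100) defining full response. Beta-arrestin recruitment detected by chemiluminescent reagent, read after 1 h at ambient temperature.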
D2 ag-2: HTS Assay for Allosteric Agonists of the Human D2 Dopamine Receptor: Primary Screen for Agonists | activation, % at 2 µM | 0.53% of 340,000 active | HEK293 T-REx D2 cells, calcium flux agonist mode | D(2) dopamine receptor (Homo sapiens), P14416;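 active = activation over 3 SD above normal in the single-dose calcium agonist read, cut at about 30% in these data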; note: 0% is about no effect
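HEK293 Trex D2 cells, tetracycline-induced, o/n 30 C 5% CO2; no-wash Ca dye, RT 30–90 min; 10-cycle baseline, 23 nl cpd added, kinetic Ca read 180 s; agonist hits = positive Ca response.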
D2 PAM-2: HTS Assay for Positive Allosteric Modulators of the Human D2 Dopamine Receptor: Primary Screen for Potentiators; D(2) dopamine receptor (Homo sapiens), P14416; HEK293 T-REx D2, calcium flux, EC20 dopamine potentiation; potentiation, % at 10 µM; 0.34% of 340,000 active;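 active = potentiation over 3 SD above the plate norm, cut at about 30% in these data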; note: 0% is about no effect
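Tetracycline-induced Hek293 Trex D2 cells, force-coupled to calcium, loaded with no-wash calcium dye. Compound added with 180 s kinetic read for agonism, then EC20 dopamine and a further 180 s read for potentiation.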
Starred values were filed as active, the others as inactive; ? = inconclusive; · = no result shown. The list is not random: actives were taken first. Their share in the collection is about 2.4%.

SMILES	D2 PAM-1	D2 antagonist	D2 ag-1	D2 ag-2	D2 PAM-2
O=C(c1cc(-c2ccc(Cl)cc2Cl)on1)N1CCN(C(=O)c2ccco2)CC1	-7	-1	-1	1	49*
CSc1cccc(NC(=O)C2CCCN(S(=O)(=O)c3cnc[nH]3)C2)c1 (stereo not given)	6	31*	-3	0	-19
COc1cccc(CNC(=O)c2cccc(-n3c(C)nc4cccnc43)c2C)c1	·	·	·	0	-5
CCC(=O)N1CCc2cc(S(=O)(=O)CCC(=O)N3CCCC(C)C3)ccc21 (stereo not given)	-7	-2	7	0	-7
Cc1ccccc1-c1nnc(CN2CCN(c3ccccn3)CC2)o1	·	·	·	·	-19
CCOc1ccc(C(=O)Nc2ccc(C(=O)OCc3cc(=O)n4c(C)csc4n3)cc2)cc1	·	·	·	3	4
Nc1ccccc1C(=O)NCc1ccc(F)cc1	-2	-7	2	0	3
Cc1nnc(C)n1/N=C/c1ccc(O)cc1	-6	-4	0	0	2
C=C(C)c1cccc(C(C)(C)NC(=O)N2CCCC2)c1	-9	-9	-2	0	13
COc1ccc(NC(=O)Cc2nnc(SCC(=O)NC3=NCCS3)n2C)cc1	0	-9	0	1	0
Cc1cc(Nc2ccc(F)cc2)n2c(nc3ccccc32)c1C#N	·	·	·	2	12
COc1cc(/C=C2/CCC/C(=C\c3cc(O)c(OC)c(Cl)c3)C2=O)cc(Cl)c1O	-21	12	-10	2	38*
CC(=O)Nc1ccc(NC(=O)C2CCCN(S(=O)(=O)c3ccc(-n4cnnn4)cc3)C2)cc1 (stereo not given)	2	12	-6	5	·
O=S(=O)(N/N=C/c1ccc(N2CCOCC2)cc1)c1ccc(Br)cc1	-8	2	-2	0	31*
COc1cccc(/C=N\NC(=O)c2cc(OCC(F)(F)F)ccc2OCC(F)(F)F)c1	-4	-4	-4	-1	31*
CCOC(=O)CN1CC23C=CC(O2)C(C(=O)NC2CCCC2)C3C1=O (stereo not given)	0	-7	1	-1	45*
Clc1ccc(CCNc2ncnc3c2c(-c2ccccc2)cn3-c2ccccc2)cc1	·	·	·	0	9
COc1ccccc1C(=O)N/N=C/C(C)=C/c1ccccc1	-29	75*	3	0	-13
CCOc1ccc(CN2CCCC(CO)(Cc3ccc(F)cc3)C2)cc1 (stereo not given)	-21	68*	-1	0	-18
COC(=O)c1ccc(C(=O)OC)c(NC(=O)N2CC3CCCN3c3ccccc32)c1 (stereo not given)	·	·	·	0	13
Cc1cccc(N2CCN(C(=O)c3noc4c3CCCCC4)CC2)c1C	·	·	·	-1	1
C[C@@H]1CN([C@H](C)CO)C(=O)CCCn2cc(nn2)CO[C@H]1CN(C)C(=O)Nc1cccc2ccccc12	7	·	-1	·	·
COc1ccc(OC)c(NC(=O)Cn2c(=O)cc(C)c3c(C)nn(-c4cccc(Cl)c4C)c32)c1	·	·	·	0	2
O=C(N1CCCCCC1)N1CCN(S(=O)(=O)c2ccccc2)CC1	-2	15	1	1	3
C[C@H](CO)N1C[C@H](C)[C@@H](CN(C)S(=O)(=O)c2cccc(F)c2)Oc2ncc(Br)cc2C1=O	1	·	-3	·	·
SMILES	D2 PAM-1	D2 antagonist	D2 ag-1	D2 ag-2	D2 PAM-2
O=c1oc2cc(O)ccc2cc1-c1nc2c(s1)CCc1ccccc1-2	15	80*	1	141*	-24
O=C(NCc1ccc(Cl)cc1)C1CCN(c2cnccn2)CC1	-2	4	-3	-1	-18
Cc1ccc(NS(=O)(=O)c2cccc(C(=O)NC3CCN(Cc4ccccc4)CC3)c2)c(C)c1	-3	·	0	·	·
OCCN1CCN(CC/C=C2/c3ccccc3Sc3ccc(Cl)cc32)CC1	-24	73*	-2	-1	-12
COc1ccc(CCNC(=O)COC(=O)c2cccs2)cc1	-8	37*	-1	-1	-2
Nc1cc2c(cc1[N+](=O)[O-])OCCO2	-26	47*	-3	0	-8
COc1ccc(-c2cc3c(=O)n(CC(=O)NCc4ccc(Cl)cc4)ncn3n2)cc1	-2	-18	-4	0	-1
O=C(CSc1ccc2ccccc2c1)NCCc1ccc(O)c(O)c1	?	51*	100*	32*	-18
COc1ccc(CN2CCC(CO)(Cc3ccccc3)CC2)cc1Cn1cccn1	-5	37*	-6	-1	-18
O=C(COC(=O)CCNS(=O)(=O)c1ccccc1)NC(=O)Cc1ccccc1	0	37*	5	0	-10
COc1ccccc1CNC(=O)C1(C)CCN1C(=O)C1(c2ccccc2)CC1 (stereo not given)	-6	·	-6	·	·
CCOc1ccc2ccccc2c1/C=N\NC(=O)c1ccc([N+](=O)[O-])cc1	-12	39*	14	0	-21
CC(C)N1C(=S)N(Cc2ccco2)C(=O)C1CC(=O)Nc1ccccc1 (stereo not given)	-4	2	-4	1	12
COc1ccc(Nc2nc(C(=O)N3CCc4ccccc4C3)cs2)cc1	-6	81*	-5	0	25
COc1cc(CCC(=O)OCC(=O)Nc2ccc(C(N)=O)cc2)cc(OC)c1OC	7	39*	6	0	3
CCN1CCCC1CNC(=O)c1ccc(N2CCOCC2)c(NS(=O)(=O)c2ccc(OC)cc2)c1 (stereo not given)	-17	33*	-1	0	-13
CC(=O)c1ccc2c(c1)N(CCCN1CCC(CCO)CC1)c1ccccc1S2	-39	74*	-9	-1	-15
C/C(=N\NC(=O)COc1ccccc1)c1ccc(O)cc1	-17	-18	-3	-2	-8
CS(=O)(=O)N(CC(=O)Nc1cccc([N+](=O)[O-])c1)c1ccccc1	-7	-25	-6	-1	1
CCOC(=O)c1c(S(=O)(=O)NCC2CCN(CCc3cccs3)CC2)c(C)n(C)c1C	-60	43*	-4	0	-21
Cc1ccc(S(=O)(=O)NCCSc2ncccn2)cc1	-4	86*	-7	0	-34
C/C(=C\c1ccccc1)CN1CCN(c2ccccc2)CC1	1	-6	?	0	-6
COc1ccc(CN2CCN(Cc3cc4ccccc4o3)CC2CCO)c(F)c1 (stereo not given)	-7	13	-5	10	3
Cc1ccc(-c2nc(CNC(=O)Nc3ccccc3)c(C)o2)cc1	·	·	·	2	-6
